The nature of assay [1]: HepG2 liver cancer cell viability effects, profiling panel, resazurin fluorescence, 24 h, PK04 Diversity Set (AID 1172). Further: test concentration not given here. The conditions noted are these: higher = more signal. For orientation: The colour change of resazurin is a common sign of viable cells or microbes.
Assay [2] is described as follows: basal S. cerevisiae growth modulation, no modifier, primary screen, OD600, strain BY4716, 24 h, basal condition (AID 1173). The conditions noted are these: OD600, 24 h, higher = more signal, called active from +8 up or from −8 down.
Assay [3] in a line: MM1S myeloma cell viability, profiling panel, resazurin fluorescence, basal, 24 h, PK04 Diversity Set (AID 1174). Further: test concentration not given here. The conditions noted are these: higher = more signal, called active from +8 up or from −8 down.
Assay [4] deals with Dihydroorotate dehydrogenase (quinone), mitochondrial (Plasmodium falciparum (isolate 3D7)) (UniProt Q08210). Briefly: PfDHODH enzyme inhibitors, primary screen, biochemical, C-terminal His tag, absorbance 600 nm (AID 1175).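 Further: recombinant parasite enzyme with a five histidine tag at its C terminus; test concentration not given here.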 The conditions noted are these: DCIP absorbance 600 nm, higher = more signal, called active from +8 up or from −8 down.
Assay [5] in a line: P. aeruginosa biofilm formation inhibitors, primary screen, strain PAO1, LB-PBS medium, absorbance 600 nm (AID 1176). Further: test concentration not given here. Particulars: P. aeruginosa PAO1 growth/biofilm, A600, 12 h; higher = more signal.
Assay [6] can be described thus: S. cerevisiae RM11-1a growth modifiers, primary screen, strain RM11-1a, OD600, basal, 24 h (AID 1177).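 Further: cultures grown under basal conditions with no added stressor; test concentration not given here.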 The conditions noted are these: OD600, 24 h, higher = more signal, called active from +8 up or from −8 down.
Assay [7] can be described thus: E. coli acrAB mutant growth effects, primary screen, E. coli filamentation inducers, strain DRC39, OD650, 24 h (AID 1178).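 Further: growth measured as culture turbidity by optical density at 650 nm; test concentration not given here.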 Particulars: higher = more signal, called active from +8 up or from −8 down.
Assay [8] is described as follows: E. coli acrAB mutant growth effects, primary screen, E. coli filamentation inducers, strain DRC39, OD650, 48 h (AID 1179).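 Further: screen aims at cell division blockers that make cells filament.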 The conditions noted are these: E. coli DRC39 delta-acrAB growth, higher = more signal, called active from +8 up or from −8 down.
Assay [9] in a line: RPMI8226 myeloma cell viability, profiling panel, resazurin fluorescence, basal, 24 h, PK04 Diversity Set (AID 1180).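 Further: RPMI8826 multiple myeloma cell line at 5000 cells per well; test concentration not given here.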 The conditions noted are these: higher = more signal.
Assay [10] deals with E3 ubiquitin-protein ligase XIAP (Homo sapiens) (UniProt P98170). The assay can be described thus: XIAP binders, primary screen, biophysical, small-molecule microarray, fluorescence 635 nm (AID 1181).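 Further: score merges 667 nm emission and signal to noise over triplicate slides.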 The conditions noted are these: small-molecule microarray binding, higher = more signal.

The structures appear in SMILES notation. Calls of active or inactive are those of the source. Unless noted, how the calls were made is not given here.

Sequence of Dihydroorotate dehydrogenase (quinone), mitochondrial (Plasmodium falciparum (isolate 3D7)) (Q08210 whole entry, looked up): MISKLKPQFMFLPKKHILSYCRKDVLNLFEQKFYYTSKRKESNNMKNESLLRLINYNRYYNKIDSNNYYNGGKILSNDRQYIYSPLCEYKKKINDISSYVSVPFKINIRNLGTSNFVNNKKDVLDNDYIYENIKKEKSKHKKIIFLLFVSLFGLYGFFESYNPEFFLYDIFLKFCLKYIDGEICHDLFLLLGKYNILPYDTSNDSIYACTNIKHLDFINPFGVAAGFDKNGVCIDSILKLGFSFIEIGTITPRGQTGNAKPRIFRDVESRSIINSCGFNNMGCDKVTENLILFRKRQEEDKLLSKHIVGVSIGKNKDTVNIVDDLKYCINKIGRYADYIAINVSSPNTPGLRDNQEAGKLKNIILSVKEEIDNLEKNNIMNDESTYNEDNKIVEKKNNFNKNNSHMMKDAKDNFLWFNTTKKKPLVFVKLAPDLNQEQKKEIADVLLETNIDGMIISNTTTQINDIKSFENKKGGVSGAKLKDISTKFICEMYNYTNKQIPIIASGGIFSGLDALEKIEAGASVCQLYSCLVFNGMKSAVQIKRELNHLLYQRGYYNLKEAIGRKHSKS
Sequence of E3 ubiquitin-protein ligase XIAP (Homo sapiens) (P98170 whole entry, looked up): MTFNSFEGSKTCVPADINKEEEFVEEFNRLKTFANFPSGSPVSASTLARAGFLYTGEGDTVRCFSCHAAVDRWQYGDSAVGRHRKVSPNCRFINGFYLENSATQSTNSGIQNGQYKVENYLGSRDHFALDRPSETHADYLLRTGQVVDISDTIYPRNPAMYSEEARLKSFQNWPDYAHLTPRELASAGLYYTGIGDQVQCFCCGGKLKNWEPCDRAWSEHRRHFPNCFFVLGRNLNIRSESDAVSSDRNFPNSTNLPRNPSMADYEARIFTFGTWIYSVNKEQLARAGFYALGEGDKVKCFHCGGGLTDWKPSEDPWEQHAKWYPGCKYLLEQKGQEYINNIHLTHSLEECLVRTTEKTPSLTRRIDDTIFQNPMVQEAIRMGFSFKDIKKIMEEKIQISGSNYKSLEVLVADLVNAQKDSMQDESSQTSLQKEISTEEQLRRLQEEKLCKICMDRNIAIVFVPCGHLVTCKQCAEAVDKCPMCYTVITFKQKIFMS

With `CCOC(=O)[C@H](CC(C)C)NC(=O)CCC1CC(OC(=O)NCc2cccc3ccccc23)CC2(CCCC(COC(=O)NCCc3ccc(Cl)cc3)O2)O1` (stereo not given in full), the z-score in assay [1] was 0.568; in assay [2], -1.89 (inactive); in [3], 1.15 (inactive); in [5], 0.262 (inactive); in [6] it was -1.2 (inactive); in assay [7], 0.389 (inactive). Moreover, the z-score in [8] was -0.214 (inactive); in assay [9], 1.3. Further, the composite z-score is -1.16 (inactive) in assay [4] and -0.0559 in assay [10].

With `CCOC(=O)[C@H](CC(C)C)NC(=O)CCC1CC(OC(=O)NCCc2ccc(F)cc2)CC2(CCCC(COC(=O)NCCC(C)C)O2)O1` (stereo not given in full), the z-score in assay [1] is -0.566; in [2], 1.2 (inactive); in assay [3], 0.214 (inactive); in assay [5] it was 0.532 (inactive); in assay [6], 0.821 (inactive); in assay [7] it was 0.334 (inactive). The values for the z-score in assay [8] and in assay [9] were -0.139 (inactive) and 0.398, respectively. Moreover, the figures for the composite z-score in [4] and in [10] were 0.322 (inactive) and 0.0938, respectively.

For the molecule `C[C@@H](c1ccccc1)N1C(=O)[C@H]2[C@H]3[C@H](O)[C@H](O)CC(=NO[C@@H]4O[C@H](CO)[C@@H](O)[C@H](O)[C@H]4O)[C@@H]3CC[C@H]2C1=O`, the z-score is -0.416 in assay [1]; 0.0492 (inactive) in assay [2]; -0.671 (inactive) in assay [3]; 0.14 (inactive) in [5]; -0.294 (inactive) in assay [6]; -0.403 (inactive) in assay [7]. Also, the figures for the z-score in assay [8] and in assay [9] were 0.334 (inactive) and -0.361, respectively. Moreover, the composite z-score in assay [4] was -0.337 (inactive); in [10], -0.254.

Take `CC(=O)O[C@H]1C2=CO[C@H](C)[C@H]3[C@H]4C5=C([C@H](O)[C@H]6O[C@H]6C5=O)[C@H](OC4C)[C@@]23C(=O)[C@@H]2O[C@@H]21` (stereo not given in full): the z-score in assay [1] is -1.75; in [2], 0.0895 (inactive); in assay [3] it was -4.88 (inactive); in [5], 1.09 (inactive); in assay [6] it was -0.464 (inactive); in [7] it was -0.262 (inactive). Besides, the z-score in assay [8] is -0.267 (inactive); in assay [9], -3.5. The composite z-score in assay [4] is -0.219 (inactive); in assay [10] it was -0.266.

Take `C#CCCCON=C1C[C@@H](O)[C@@H](O)[C@@H]2[C@@H]3C(=O)N(CC)C(=O)[C@@H]3CC[C@@H]12`: the z-score in assay [1] is -0.245; in assay [2], 0.961 (inactive); in [3] it was -0.529 (inactive); in assay [5] it was 0.07 (inactive); in [6], 0.375 (inactive); in assay [7] it was 0.0322 (inactive). The z-score in assay [8] was -0.569 (inactive); in assay [9], -0.244. Further, the results for the composite z-score in [4] and in assay [10] were -0.367 (inactive) and -0.0473, respectively.

Regarding `O=C1C2=CC[C@H]3C(=O)N(c4cccc(Oc5ccccc5)c4)C(=O)[C@H]3[C@H]2[C@H](O)[C@@H]2O[C@H]12`, the z-score in assay [1] was -1.02; in [2], -1.72 (inactive); in assay [3], -6.54 (inactive); in assay [5], -0.261 (inactive); in assay [6], -0.0295 (inactive); in [7], -0.392 (inactive). Further, the z-score is -0.281 (inactive) in assay [8] and -3.76 in assay [9]. The composite z-score is -1.2 (inactive) in assay [4] and 0.0506 in assay [10].

`CC(C)=CCCC(C)=CCON=C1C[C@@H](O)[C@@H](O)[C@@H]2[C@@H]3C(=O)N(c4ccc(F)cc4F)C(=O)[C@@H]3CC[C@@H]12`: the z-score was 0.387 in [1]; -1.38 (inactive) in [2]; 0.77 (inactive) in assay [3]; 0.519 (inactive) in [5]; 0.225 (inactive) in assay [6]; 0.781 (inactive) in assay [7]. Moreover, the results for the z-score in assay [8] and in assay [9] were 0.345 (inactive) and 0.75, respectively. In addition, the values for the composite z-score in [4] and in assay [10] were 0.263 (inactive) and -0.336, respectively.

Consider `CCOC(=O)NN=C1C[C@@H](O)[C@@H](O)[C@@H]2[C@@H]3C(=O)N([C@@H](C)c4ccccc4)C(=O)[C@@H]3CC[C@H]12`, for which the z-score in [1] is 0.384; in assay [2] it was 0.448 (inactive); in assay [3], -0.495 (inactive); in assay [5] it was 0.0942 (inactive); in assay [6] it was -0.362 (inactive); in assay [7] it was -0.212 (inactive). Moreover, the z-score is -0.102 (inactive) in assay [8] and 0.331 in assay [9]. The composite z-score in [4] is -0.309 (inactive); in assay [10] it was -0.0076.

In the case of `CO[C@H]1COC(=O)CC=C[C@H](C)[C@@H](OC)COC(=O)[C@@H](C)NC(=O)CC=C[C@@H]1C`, the z-score was 0.789 in assay [1]; -0.774 (inactive) in [2]; 1.01 (inactive) in assay [3]; -0.491 (inactive) in assay [5]; -0.937 (inactive) in assay [6]; 0.0013 (inactive) in [7]. The figures for the z-score in assay [8] and in [9] were -0.597 (inactive) and 0.808, respectively. Moreover, the composite z-score was -0.355 (inactive) in assay [4] and -0.244 in assay [10].

With `O=C1[C@H]2[C@H]3[C@H](O)[C@H](O)CC(=NOCc4ccccc4)[C@@H]3CC[C@H]2C(=O)N1C[C@@H]1CCCO1`, the z-score in assay [1] was 0.0577; in [2], -0.321 (inactive); in assay [3] it was 0.161 (inactive); in assay [5], 0.611 (inactive); in assay [6], -0.447 (inactive); in assay [7], -0.242 (inactive). Further, the z-score in assay [8] was 0.403 (inactive); in assay [9], 0.278. The composite z-score in assay [4] was -0.0256 (inactive); in assay [10] it was -0.211.

Consider `COC(=O)[C@H](C)NC(=O)CCC1CC(OC(=O)NCc2ccc3c(c2)OCO3)CC2(CCCC(COC(=O)NCC3CCCCC3)O2)O1` (stereo not given in full), for which the z-score in assay [1] was 0.635; in assay [2] it was 0.415 (inactive); in assay [3], 0.138 (inactive); in [5], -0.388 (inactive); in assay [6] it was 1.13 (inactive); in assay [7], 0.49 (inactive). Further, the results for the z-score in [8] and in assay [9] were 0.139 (inactive) and -0.119, respectively. Further, the composite z-score in assay [4] is 0.981 (inactive); in assay [10], 0.104.

Turning to `CO[C@H]1COC(=O)[C@H](C)NC(=O)CC=C[C@@H](C)[C@H](OC)COC(=O)[C@@H](OCc2ccccc2)C=C[C@@H]1C`, the z-score in assay [1] is 1.15; in assay [2] it was -0.479 (inactive); in assay [3] it was 0.346 (inactive); in assay [5], -0.838 (inactive); in assay [6] it was -0.462 (inactive); in assay [7], 0.575 (inactive). Moreover, the z-score in assay [8] is 0.2 (inactive); in [9], 0.323. The results for the composite z-score in [4] and in [10] were 0.234 (inactive) and -0.142, respectively.
